Source: PubChem BioAssay (NCI)
About 83,000 compounds went through this panel and 20% of them were active in at least one assay; those are over-represented in the sample as a whole.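 Cell lines were cultured in 96-well plates, exposed to a single compound concentration, and assessed for percent growth 48 hours later.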 Unmarked numbers belong to inactive results. Activity calls are given as the source filed them. Rule for the calls: active = growth percent below 10; inactive = the rest.

Test system: OVCAR-8 ovarian
Test: NCI-60 one-dose screen, 48 h (100 = growth as untreated, 0 = no growth, -100 = all killed)
Settings: 10 µM unless noted

| Compound | growth |
| --- | --- |
| COc1cc(/C=C/C(=O)c2c(C)oc3nc[nH]c(=O)c23)ccc1O | 103% |
| CCc1nc(C)cn1C(=O)OCc1nc2nc(Cl)nc(N3CCOCC3)c2[nH]1 | -13.7% (active) |
| O=C(Nc1ccccc1)Oc1ccccc1-c1ccccc1 | 98.4% |
| COc1ccc(C(O)c2cc3c(N)c(C(=O)Nc4ccccc4)sc3nc2C)cc1 (stereo not given) | 8.92% (active) |
| CCC(C)N(CCNc1cc(OC)cc2cccnc12)CCC(C)C (stereo not given) | 86.6% |

Test system: OVCAR-5 ovarian
Test: as above
Settings: 10 µM unless noted

| Compound | growth |
| --- | --- |
| O=C1Nc2ccccc2/C1=C\c1cccc(/C=C2/C(=O)Nc3ccccc32)n1 | -69.5% (active) |
| COc1ccc(/C=N/NC(=O)c2cccc3cc[nH]c23)cc1O | 87.8% |
| CCN1C(=O)N(CC)C2C1NN=c1s/c(=C3\C(=O)Nc4ccccc43)c(=O)n12 (stereo not given) | 50.6% |
| CC(C)(O)C1CCCN1C(=O)c1ccccc1I (stereo not given) | 87.3% |
| O=C1NC(=S)NC(=O)C1=Cc1cccc(C=C2C(=O)NC(=S)NC2=O)c1 | 110% |
| Cn1c2c(Cl)c(Cl)ccc2c2cc(N)[nH]c(=O)c21 | 66.2% |
| COc1ccc(-c2cnnc3c(-c4cccc(C(F)(F)F)c4)cnn23)cc1 | 81% |
| O=C1Nc2c(ccc(Cl)c2Cl)/C1=C/c1ccc([N+](=O)[O-])cc1 | 98.1% |
| COc1ccc(-c2nc(SCC(C)C)nc(N/N=C(/C)c3ccc(OC)c(OC)c3)c2C#N)cc1 | 81.7% |
| NS(=O)(=O)c1cccc(NC(=O)C(=O)C2C(=O)Nc3ccccc32)c1 (stereo not given) | 96% |
| O=S(=O)(c1cccc(NC2=Nc3cccc4cccc2c34)c1)N1CCCC1 | 100% |
| CCOC(=O)c1c(SC)nn(-c2cc(=O)[nH]c3ccc(Br)cc23)c1N | 112% |
| CC(=O)c1c[nH]c2ccc(-c3ccnc(Nc4ccc(NC(=O)C5CCCC5)c(CN5CCOCC5)c4)n3)cc12 | -11.6% (active) |
| COc1ccc(/C=C(/c2ccccc2)[N+](=O)[O-])cc1 | -59.6% (active) |
| O=C1Nc2c(ccc(Cl)c2Cl)/C1=C/c1ccccn1 | 85.1% |
| CCN(CCNc1cc(OC)cc2cccnc12)CCc1ccccc1 | 93.9% |
| COc1cc2nc(-c3ccc(C#N)cc3)[nH]c(=O)c2cc1OC | 102% |
| CCCOc1nc(SCCC)nc2c1cnn2-c1ccccc1 | 89.2% |
| O=S(=O)(c1ccccc1)N1CCCc2ccccc21 | 103% |

| Compound | growth |
| --- | --- |
| O=C(Nc1ccc(Cl)cc1)Nc1ccc(Cl)c(Cl)c1 | 23.9% |
| COc1cc(NCC(O)CN(CC(C)C)C2CCCC2)c2ncccc2c1 (stereo not given) | 101% |
| COc1ccc(Nn2c(SCC(=O)Nc3nc(-c4ccc(Cl)cc4)cs3)nc(C)c2C)cc1 | 111% |
| COc1cccc2c1C(=O)c1c(O)c3c(c(O)c1C2=O)C[C@@](O)(C(=O)CO)C[C@@H]3O[C@H]1C[C@H](N)[C@@H](O)[C@H](C)O1 | 15.2% |
| Clc1ccc(N2N=C(c3cccc(Nc4ccncc4)c3)CC2c2ccc3c(c2)OCO3)cc1 (stereo not given) | 73.9% |
| O=C(N/N=C/c1ccncc1)c1ccccc1Nc1cccc(C(F)(F)F)c1 | 89.5% |
| COc1ccc(Cc2nc3cc(OC)c(OC)cc3c(=O)[nH]2)cc1 | 78.6% |
| COc1ccc(-c2c[nH]c(C(=O)O)c2-c2cc(OC)c3c(c2OC)OCO3)cc1 | 96.5% |
| Clc1ccc(N2N=C(c3cccc(Nc4ccncc4)c3)CC2c2ccccc2)cc1 (stereo not given) | 90% |
| COc1ccc(Cn2nc(-c3cc(OC)c(OC)c(OC)c3)c3c2CCc2cnoc2-3)cc1OC | 89.9% |
| COc1cc2nnn3c4ncccc4c(N=O)c3c2cc1OC | 102% |
| Clc1nc(Cl)c2ncn(CC3(Cn4cnc5c(Cl)nc(Cl)nc54)COC3)c2n1 | -86% (active) |
| C(=N\Nc1ncc(-c2cc3cc4c(cc3o2)OCO4)s1)/c1c[nH]c2ccccc12 | 9.56% (active) |
| COc1ccc(-c2nn(Cc3ccccc3)c3c2-c2oncc2CC3)cc1OC | 103% |
| COc1cc(/C=C/C(=O)c2c(C)oc3nc[nH]c(=O)c23)ccc1O | 96.5% |
| CCc1nc(C)cn1C(=O)OCc1nc2nc(Cl)nc(N3CCOCC3)c2[nH]1 | -48.9% (active) |
| O=C(Nc1ccccc1)Oc1ccccc1-c1ccccc1 | 90.5% |
| CCC(C)N(CCNc1cc(OC)cc2cccnc12)CCC(C)C (stereo not given) | 102% |

Test system: OVCAR-4 ovarian
Test: as above
Settings: 10 µM unless noted

| Compound | growth |
| --- | --- |
| O=C1Nc2ccccc2/C1=C\c1cccc(/C=C2/C(=O)Nc3ccccc32)n1 | 11.6% |
| COc1ccc(/C=N/NC(=O)c2cccc3cc[nH]c23)cc1O | 49.6% |
| CCN1C(=O)N(CC)C2C1NN=c1s/c(=C3\C(=O)Nc4ccccc43)c(=O)n12 (stereo not given) | 51.1% |
| CC(C)(O)C1CCCN1C(=O)c1ccccc1I (stereo not given) | 25.4% |
| O=C1NC(=S)NC(=O)C1=Cc1cccc(C=C2C(=O)NC(=S)NC2=O)c1 | 105% |
| Cn1c2c(Cl)c(Cl)ccc2c2cc(N)[nH]c(=O)c21 | 87.2% |
| COc1ccc(-c2cnnc3c(-c4cccc(C(F)(F)F)c4)cnn23)cc1 | 35.7% |
| O=C1Nc2c(ccc(Cl)c2Cl)/C1=C/c1ccc([N+](=O)[O-])cc1 | 100% |
| COc1ccc(-c2nc(SCC(C)C)nc(N/N=C(/C)c3ccc(OC)c(OC)c3)c2C#N)cc1 | 86.3% |
| NS(=O)(=O)c1cccc(NC(=O)C(=O)C2C(=O)Nc3ccccc32)c1 (stereo not given) | 102% |
| O=S(=O)(c1cccc(NC2=Nc3cccc4cccc2c34)c1)N1CCCC1 | 46.9% |
| CCOC(=O)c1c(SC)nn(-c2cc(=O)[nH]c3ccc(Br)cc23)c1N | 86.2% |
| CC(=O)c1c[nH]c2ccc(-c3ccnc(Nc4ccc(NC(=O)C5CCCC5)c(CN5CCOCC5)c4)n3)cc12 | -14% (active) |
| COc1ccc(/C=C(/c2ccccc2)[N+](=O)[O-])cc1 | -59.5% (active) |
| O=C1Nc2c(ccc(Cl)c2Cl)/C1=C/c1ccccn1 | 76.5% |
| CCN(CCNc1cc(OC)cc2cccnc12)CCc1ccccc1 | 19.1% |
| COc1cc2nc(-c3ccc(C#N)cc3)[nH]c(=O)c2cc1OC | 113% |
| CCCOc1nc(SCCC)nc2c1cnn2-c1ccccc1 | 99.6% |
| O=S(=O)(c1ccccc1)N1CCCc2ccccc21 | 113% |

| Compound | growth |
| --- | --- |
| O=C(Nc1ccc(Cl)cc1)Nc1ccc(Cl)c(Cl)c1 | 21.8% |
| COc1cc(NCC(O)CN(CC(C)C)C2CCCC2)c2ncccc2c1 (stereo not given) | 42.3% |
| COc1ccc(Nn2c(SCC(=O)Nc3nc(-c4ccc(Cl)cc4)cs3)nc(C)c2C)cc1 | 37% |
| COc1cccc2c1C(=O)c1c(O)c3c(c(O)c1C2=O)C[C@@](O)(C(=O)CO)C[C@@H]3O[C@H]1C[C@H](N)[C@@H](O)[C@H](C)O1 | 7.72% (active) |
| Clc1ccc(N2N=C(c3cccc(Nc4ccncc4)c3)CC2c2ccc3c(c2)OCO3)cc1 (stereo not given) | 44.7% |
| O=C(N/N=C/c1ccncc1)c1ccccc1Nc1cccc(C(F)(F)F)c1 | 66% |
| COc1ccc(Cc2nc3cc(OC)c(OC)cc3c(=O)[nH]2)cc1 | 105% |
| COc1ccc(-c2c[nH]c(C(=O)O)c2-c2cc(OC)c3c(c2OC)OCO3)cc1 | 100% |
| Clc1ccc(N2N=C(c3cccc(Nc4ccncc4)c3)CC2c2ccccc2)cc1 (stereo not given) | 88.9% |
| COc1ccc(Cn2nc(-c3cc(OC)c(OC)c(OC)c3)c3c2CCc2cnoc2-3)cc1OC | 70.7% |
| COc1cc2nnn3c4ncccc4c(N=O)c3c2cc1OC | 50.3% |
| Clc1nc(Cl)c2ncn(CC3(Cn4cnc5c(Cl)nc(Cl)nc54)COC3)c2n1 | -87.9% (active) |
| C(=N\Nc1ncc(-c2cc3cc4c(cc3o2)OCO4)s1)/c1c[nH]c2ccccc12 | -12.9% (active) |
| COc1ccc(-c2nn(Cc3ccccc3)c3c2-c2oncc2CC3)cc1OC | 86.8% |
| COc1cc(/C=C/C(=O)c2c(C)oc3nc[nH]c(=O)c23)ccc1O | 101% |
| CCc1nc(C)cn1C(=O)OCc1nc2nc(Cl)nc(N3CCOCC3)c2[nH]1 | -33.9% (active) |
| O=C(Nc1ccccc1)Oc1ccccc1-c1ccccc1 | 103% |
| COc1ccc(C(O)c2cc3c(N)c(C(=O)Nc4ccccc4)sc3nc2C)cc1 (stereo not given) | 42.6% |
| CCC(C)N(CCNc1cc(OC)cc2cccnc12)CCC(C)C (stereo not given) | 26% |
